Bioassay records from PubChem BioAssay.
D2 PAM-1: positive allosteric modulators of human D2 dopamine receptor. P14416. DiscoveRx D2 beta-arrestin cells, luminescence, 90 min; 100% = 57 uM dopamine signal. potentiation, % (concentration not given with the values). hit rate 0.23% among 360,000. AID 624464; in the data active means potentiation above about 50%; inconclusive means mostly about 30% to 49%
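PathHunter D2 cells, attached overnight at 37 deg C, received compound in DMSO plus dopamine at EC20 (50 nM final) for 90 min at 37 deg C. Beta-arrestin recruitment was read as luminescence after 1 h with detection reagent at ambient temperature.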
D2 ag-1: agonists of human D2 dopamine receptor (beta-arrestin). DiscoveRx PathHunter D2 beta-arrestin, luminescence, 90 min; 100% = 57 uM dopamine signal. activation, % (test concentration not listed). hit rate 0.084% among 360,000. AID 624465; in the data active means activation above about 40%; inconclusive means between about 15% and that limit
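DiscoveRx PathHunter D2 beta-arrestin cells (2,100/well) attached overnight, then compound-stimulated 90 min at 37 C in HBSS/10 mM HEPES/0.1% Tween-20 buffer; beta-galactosidase complementation read by luminescence after 1 h at ambient temperature. Dopamine 57 uM final (EC100) as control.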
D2 PAM-2: positively modulates the human D2 dopamine receptor allosterically. hit rate 0.34% among 340,000. P14416. AID 485347. potentiation, % at 10 µM. HEK293 T-REx D2, calcium flux, EC20 dopamine potentiation;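 active means potentiation over 3 SD above the plate norm, cut at about 30% in these data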; further: 0% is about no effect
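Calcium flux readout, no-wash dye, 1 read/s. Inducible HEK293 Trex D2 line, overnight 30 C. Compound alone 180 s (agonist flags), then EC20 dopamine, another 180 s to score potentiation.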
D2 antagonist: antagonists of human D2 dopamine receptor. inhibition, % at 10 µM. hit rate 2% among 340,000. P14416. HEK293 TREx D2 cells, calcium flux, dopamine EC80; in the data active means inhibition above about 30%; inactive means below that, where a call was filed; further: 0% is about no effect
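Measurement of antagonist activity uses fluorescent calcium dye in inducible HEK293 T-REx D2 cells: 10 s baseline, compound addition with 180 s read, EC80 dopamine addition with a further 180 s read.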
D2 ag-2: activates the human D2 dopamine receptor. activation, % at 2 µM. P14416. hit rate 0.53% among 340,000. HEK293 T-REx D2 cells, calcium flux agonist mode;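 active means activation over 3 SD above normal in the single-dose calcium agonist read, cut at about 30% in these data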; further: 0% is about no effect
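In this primary screen, compounds producing a positive calcium signal within 180 s of addition to tetracycline-induced, force-coupled HEK293 Trex D2 cells are flagged; cells are dye-loaded with a no-wash calcium kit beforehand.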
D3 ag: activates human D3 dopamine receptor beta-arrestin recruitment. hit rate 4% among 2,300. shares compounds with D2 ag-2. AID 720506. DiscoveRx D3 beta-arrestin cells, luminescence, 90 min. Potency, µM (series often up to 76.9 µM), without a hit: at the top dose activation, usual class: activators;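 further: potency means the concentration at half of the fitted maximal effect; 100% = dopamine control response; nearly all actives have a fitted effect of over 70% in size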
Target sequence (P35462 whole entry, looked up): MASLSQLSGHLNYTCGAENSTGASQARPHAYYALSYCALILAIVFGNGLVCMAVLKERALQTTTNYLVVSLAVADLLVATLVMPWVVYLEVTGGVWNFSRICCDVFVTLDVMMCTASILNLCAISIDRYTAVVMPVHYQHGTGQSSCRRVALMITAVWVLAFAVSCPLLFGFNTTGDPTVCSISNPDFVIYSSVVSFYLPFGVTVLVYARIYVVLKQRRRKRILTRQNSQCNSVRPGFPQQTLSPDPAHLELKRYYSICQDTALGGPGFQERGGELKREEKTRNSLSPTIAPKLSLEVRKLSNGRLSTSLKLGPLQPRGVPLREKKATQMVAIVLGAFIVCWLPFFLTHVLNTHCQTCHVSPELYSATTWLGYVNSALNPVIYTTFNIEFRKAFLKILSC
D2 ag-3: counter-screen for D3 agonists: human D2 dopamine receptor agonism; shares compounds with D2 ag-2; DiscoveRx PathHunter D2 beta-arrestin, luminescence, 90 min; response scale: percent relative to full dopamine signal; Potency, µM (titrated, usually from 76.9 µM), for the others: at the top dose activation, usual class: activators; hit rate 5.9% among 2,300; AID 720507; further: potency means the concentration at half of the fitted maximal effect; % of control where 0% means no effect; nearly all actives have a fitted effect of over 70% in size
An asterisk follows results filed as active; ? = inconclusive; · = no result shown. Shown are actives, neighbours in structure and some others; about 2.4% of the full set was active somewhere. Unless noted, the call rests on the fitted dose curve; in most records, active means well fitted activation curve with a large enough effect; inconclusive means small, poorly fitted or top-dose-only effect; inactive means flat fitted curve, though single readings scatter.

SMILES	D2 PAM-1	D2 ag-1	D2 PAM-2	D2 antagonist	D2 ag-2	D3 ag	D2 ag-3
Cc1cccc(NC(=O)c2c(N)sc3c2CCC(C)C3)c1 (configuration not stated)	·	·	6	·	-2	·	·
COc1cccc(NC(=O)CN(C)C(=O)CCC(=O)c2cc(C)sc2C)c1	-10	2	9	-20	-1	-4%	-2%
c1ccc(Cc2ccc(OCCN3CCOCC3)cc2)cc1	-13	5	-1	11	0	·	·
COc1ccc(NC(=O)CCN2CCN(c3ccccc3F)CC2)c(OC)c1	13	49*	-28	86*	90*	?	?
CSc1ccc(Nc2nn(-c3ccc(OC(F)(F)F)cc3)nc2C(C)=O)cc1	·	·	9	·	·	·	·
CCOc1ccc(NC(=O)CC2C(=O)N(c3cccc(C)c3)C(=O)N2Cc2cccs2)cc1 (configuration not stated)	·	·	2	·	·	·	·
O=S(=O)(c1cc(Cl)ccc1Cl)N1CCc2ccccc21	2	-1	-17	37*	61*	-5%	4%
Cc1ccc(NC(=O)c2ccc(NCCCN3CCC(C)CC3)c([N+](=O)[O-])c2)cc1F	-12	-2	-17	5	29	-17%	10%
Cc1cc(C(C)(C)C)c(OC(=O)[C@@H]2OC(c3ccccc3)=C[C@H]2c2ccccc2)c(C(C)(C)C)c1	1	-1	10	13	0	·	·
CCCCc1nn2c(=O)cc(COC(=O)c3cccc(NC(=O)CCc4ccccc4)c3)nc2s1	·	·	-1	·	6	·	·
CC1(C)O[C@@H]2[C@H](O1)[C@@H](CO)O[C@H]2n1cnc2c(=O)[nH]cnc21	0	-2	-2	-9	-1	-3%	-2%
COc1cccc(-n2cc(CNC(=O)C3CCC(=O)N(C4CC4)C3)cn2)c1 (configuration not stated)	3	8	2	19	0	-2%	5%
CC(=O)O[C@]1(C(C)=O)CC[C@H]2[C@@H]3C=C(Cl)C4=CC(=O)CC[C@]4(C)[C@H]3CC[C@@]21C	-3	-4	8	-5	1	·	·
Cc1cc(Br)ccc1NC(=O)CN(C)C(=O)c1ccc(-n2cncn2)c([N+](=O)[O-])c1	-5	4	-1	-27	-1	-1%	1%
COc1ccc(N=Cc2c(O)ccc3ccccc23)cc1	-4	2	26	-3	2	·	·
C/C(=N\O)c1ccco1	-11	-4	15	4	-1	-2%	2%
O=C(Nc1ccc(O)c2c(=O)cc(-c3ccccc3Cl)oc12)c1cccc(Cl)c1	-8	-3	1	23	0	·	·
O=C(Nc1ccccc1C(=O)N1CCCC1)c1ncoc1-c1cccc(Cl)c1	-1	4	3	17	0	·	·
COc1ccc(CN2CCN(CCCc3ccccc3)CC2)c(OC)c1	·	·	-18	-11	0	·	·
Cc1cc2ncn(/N=C/c3cccnc3)c2cc1C	-23	-2	0	-3	0	·	·
O=C(Nc1ccon1)c1nc[nH]c1C(=O)N1CCc2ccccc2C1	-10	-2	0	-6	0	-1%	-4%
COc1cccc(Cc2nc3ccccc3nc2SCC(=O)NCc2ccc(C)cc2)c1	·	·	·	·	1	·	·
COc1cc(C2CC(=O)Nc3c2c(=O)n(C)c2ncnn32)cc(OC)c1OC (configuration not stated)	·	·	5	·	-1	·	·
COC(=O)CN1C(c2cccc(Cl)c2)=Nc2ccc(Cl)cc2C1c1ccccc1 (configuration not stated)	-36	-2	-13	21	-2	·	·
CCOC(=O)c1cc(-c2ccccc2)n(CC(=O)NC2CCC(C)CC2)c1C (configuration not stated)	·	·	8	·	2	·	·
